“And” between values parts separate entries of the source, which are not always exact repeats. Equal entries are not always repeated. Inconclusive results are not listed. Entries that show only a call come without a potency. The source made the active and inactive calls. Unless noted, the call rests on the fitted dose curve; in most records, active means well fitted curve in the direction sought with a large enough effect; inconclusive means small, poorly fitted or top-dose-only effect, or another doubt; inactive means no such curve, though single readings can be large; an effect the other way counts as inactive or inconclusive.
Tests used:
[1] = Primary qHTS for small molecule stabilizers of the endoplasmic reticulum resident proteome: Secreted ER Calcium Modulated Protein (SERCaMP) assay (AID 1508630); details: SH-SY5Y GLuc-SERCaMP (Gaussia luciferase released on ER calcium loss) secretion, thapsigargin, luminescence; series mostly up to 38.4 µM; further: potency means the concentration at half of the fitted maximal effect
Procedure, shortened: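 The SH-SY5Y reporter protocol was run at 3 concentrations up to 38.3 uM (primary) or 11 concentrations (follow-up): 16 h compound, 100 nM thapsigargin for 4 h, then extracellular luciferase luminescence.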

[2] = Primary qHTS for inhibitors of nuclear receptor binding SET domain protein 2 (NSD2) in an isogenic RCH-ACV NSD2 p.E1099K mutant (9B) (AID 1645876); details: RCH-ACV NSD2 E1099K (9B) viability, CellTiter-Glo, 72 h; series mostly up to 44.9 µM; further: nearly all actives have a fitted effect of over 70% in size; further: potency means the concentration at half of the fitted maximal effect
[3] = molecular target: N-terminal Xaa-Pro-Lys N-methyltransferase 1 (Homo sapiens) (UniProt Q9BV86); assay: Confirmatory qHTS for Inhibitors of N-terminal methyltransferase 1 (NTMT1): MTaseGlo Assay (AID 1645874); details: NTMT1 enzyme, MTase-Glo SAH luminescence; series mostly up to 100 µM; further: potency means the concentration at half of the fitted maximal effect; nearly all actives have a fitted effect of over 65% in size
N-terminal Xaa-Pro-Lys N-methyltransferase 1 (Homo sapiens), sequence (Q9BV86 whole entry, looked up): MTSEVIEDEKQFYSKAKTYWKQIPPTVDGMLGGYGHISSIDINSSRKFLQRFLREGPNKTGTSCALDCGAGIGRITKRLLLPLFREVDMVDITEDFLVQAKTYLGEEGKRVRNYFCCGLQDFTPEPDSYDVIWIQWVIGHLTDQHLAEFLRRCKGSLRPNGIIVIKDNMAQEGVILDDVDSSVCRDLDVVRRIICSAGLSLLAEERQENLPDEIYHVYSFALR
Procedure, shortened: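 Enzyme mix (125 nM NTMT1, 100 uM SAM) + compound, 15 min RT; + 1 uM SPKRIA, 30 min RT, dark; MTase-Glo reagent 30 min, detection solution 30 min; luminescence. % inhibition vs no-enzyme/DMSO controls, 4-parameter Hill fit.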

Papain (Carica papaya) = Papain (Carica papaya) (UniProt P00784); assay: Primary qHTS assay for inhibitors of the protease papain (AID 1645873); details: papain Z-FR-AMC cleavage, AMC fluorescence; series mostly up to 49.8 µM;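 further: papain turnover of Z-FR-AMC read as the AMC fluorescence gain over 10 min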
Papain (Carica papaya), sequence (P00784 whole entry, looked up, the tested form may be a part): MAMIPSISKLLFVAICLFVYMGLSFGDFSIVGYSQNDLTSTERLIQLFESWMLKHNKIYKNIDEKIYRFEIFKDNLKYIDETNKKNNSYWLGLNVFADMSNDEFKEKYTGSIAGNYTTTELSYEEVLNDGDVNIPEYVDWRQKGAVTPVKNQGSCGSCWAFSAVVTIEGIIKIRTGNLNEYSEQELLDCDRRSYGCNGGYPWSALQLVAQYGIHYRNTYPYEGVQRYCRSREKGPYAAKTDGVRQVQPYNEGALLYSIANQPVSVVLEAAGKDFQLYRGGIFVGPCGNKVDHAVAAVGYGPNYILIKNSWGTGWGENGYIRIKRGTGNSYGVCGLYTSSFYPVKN

[4] = Primary qHTS for inhibitors of nuclear receptor binding SET domain protein 2 (NSD2) in an RCH-ACV wild type WT cells (2C) (AID 1645877); details: RCH-ACV (leukaemia line) NSD2 WT (2C) viability, CellTiter-Glo, 72 h; series mostly up to 44.9 µM; further: nearly all actives have a fitted effect of over 70% in size; further: potency means the concentration at half of the fitted maximal effect
[5] = molecular target: Cytochrome P450 2C9 (Homo sapiens) (UniProt P11712); assay: Cytochrome P450 family 2 subfamily C member 9 (CYP2C9) small molecule antagonists: luciferase biochemical (cell-free) qHTS assay (AID 1645842; active means well fitted curve in the direction sought with a large enough effect in the repeat runs; an effect the other way counts as inactive or inconclusive; further: nearly all actives have a fitted effect of over 55% in size; further: potency means the concentration at half of the fitted maximal effect); details: P450-Glo CYP2C9 enzyme assay, luciferin luminescence; series mostly up to 57.4 µM
Cytochrome P450 2C9 (Homo sapiens), sequence (P11712 whole entry, looked up): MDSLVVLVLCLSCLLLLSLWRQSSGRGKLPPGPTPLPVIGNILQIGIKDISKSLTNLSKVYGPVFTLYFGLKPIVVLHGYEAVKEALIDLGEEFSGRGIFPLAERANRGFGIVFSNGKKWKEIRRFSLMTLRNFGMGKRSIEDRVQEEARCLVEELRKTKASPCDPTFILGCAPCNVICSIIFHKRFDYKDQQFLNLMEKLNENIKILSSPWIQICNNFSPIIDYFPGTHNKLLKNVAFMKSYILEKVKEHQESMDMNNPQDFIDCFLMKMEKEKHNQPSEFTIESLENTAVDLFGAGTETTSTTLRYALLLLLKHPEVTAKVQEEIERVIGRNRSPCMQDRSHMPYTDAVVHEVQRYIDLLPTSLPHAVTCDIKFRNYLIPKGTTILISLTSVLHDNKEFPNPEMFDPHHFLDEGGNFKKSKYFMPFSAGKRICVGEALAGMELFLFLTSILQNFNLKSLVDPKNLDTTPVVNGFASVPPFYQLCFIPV
Procedure, shortened: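 P450-Glo CYP2C9 system: proluciferin substrate with enzyme in mix containing 0.4% BSA, 10 min at room temperature, then NADPH regeneration solution added and incubated 1 h at 37C. Detection reagent stopped reaction; luminescence read after 20 min as RLU.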

With `CN1N=C(N)c2cn([C@@H]3O[C@H](COP(=O)(O)O)[C@@H](O)[C@@H]3O)c3ncnc1c23` the Potency [1] was “inactive” and the Potency [2] was 2.63 µM (active).

In the case of `Nc1[nH]nc2nnc(-c3c(-c4ccccc4)nn4ccccc34)cc12`, the Potency [1] is reported as “inactive” and the Potency [3] is reported as 11.2 µM (active).

In the case of `C=CCc1cccc(C=NNC(=O)CN2CCN(Cc3ccccc3)CC2)c1O`, the Potency [1] is reported as “inactive” and the outcome (Papain (Carica papaya)) is reported as “inactive”.

For `NC(=O)c1noc([C@H](CCCC2CCCCC2)CC(=O)NO)n1`, the Potency [1] was “inactive” and the Potency [2] was 1.86 µM (active).

For `OC1CCC(Nc2ncc3nc(Nc4c(F)cc(F)cc4F)n([C@@H]4CCOC4)c3n2)CC1` (stereo partly specified), the Potency [1] was “inactive”, the Potency [2] was “inactive” and the Potency [4] was “inactive”.

In the case of `CC(NCCc1ccc(O)cc1)C(O)c1ccc(O)cc1` (stereo unspecified), the Potency [1] is reported as “inactive” and the Potency [2] is reported as “inactive”.

In the case of `CN1C(=O)C(Cc2c[nH]c3ccccc23)NC1=S` (stereo unspecified), the Potency [1] is reported as “inactive”, the Potency [2] is reported as “inactive” and the Potency [4] is reported as “inactive”.

In the case of `CC[C@H](CC#N)OC(=O)N[C@@H](C)c1cccc(NC(=O)Nc2ccc(-c3cnco3)c(OC)c2)c1`, the Potency [1] is reported as “inactive”, the Potency [5] is reported as 0.0756 µM (active) and the Potency [2] is reported as 129 nM (active) and 166 nM (active). The Potency [4] was 0.23 µM (active).

In the case of `C[C@@]1(C(=O)Nc2ccc(F)nc2)CCCN1c1nc(Nc2cc(C3CC3)[nH]n2)c2cccn2n1`, the Potency [1] is reported as “inactive” and the Potency [2] is reported as 2.95 µM (active).

With `CC(=O)NCCC(=O)N[C@@H](CCC(N)=O)C(=O)N[C@@H](CO)C(=O)N[C@@H](CCC(N)=O)C(=O)N[C@@H](CCC(N)=O)C(=O)N[C@H](C(=O)N[C@@H](Cc1ccccc1)C(=O)N[C@]1(C)CCCCCCC=CCCC[C@@](C)(C(=O)N[C@@H](CCC(N)=O)C(=O)N[C@@H](CC(N)=O)C(N)=O)NC(=O)[C@H](CC(C)C)NC(=O)[C@H](CC(C)C)NC(=O)[C@@H](CCCNC(=N)N)NC(=O)[C@H](Cc2c[nH]c3ccccc23)NC(=O)[C@H](CC(C)C)NC(=O)[C@H](CC(N)=O)NC1=O)[C@H](C)O` the Potency [1] was “inactive”, the Potency [2] was “inactive” and the Potency [4] was “inactive”.

For `Cn1c(=O)c(-c2c(Cl)cccc2Cl)cc2cnc(Nc3cccc(C(=O)O)c3)nc21`, the Potency [1] was “inactive”, the Potency [5] was “inactive” and the Potency [2] was “inactive”. For the same compound, the Potency [4] was “inactive”.

In the case of `CCOC(=O)[C@@H](N)CCC(=O)N[C@@H](CSCc1ccccc1)C(=O)N[C@@H](C(=O)OCC)c1ccccc1`, the Potency [1] is reported as “inactive”, the Potency [2] is reported as 20.9 µM (active) and the Potency [4] is reported as 16.6 µM (active).

For `CC[C@@H]([C@H](C)O)n1ncn(-c2ccc(N3CCN(c4ccc(OCC5CO[C@@](Cn6cncn6)(c6ccc(F)cc6F)C5)cc4)CC3)cc2)c1=O` (stereo partly specified), the Potency [1] was “inactive” and the Potency [2] was “inactive”.

With `CC(=O)Nc1cccc(-n2c(=O)n(C3CC3)c(=O)c3c(Nc4ccc(I)cc4F)n(C)c(=O)c(C)c32)c1` the Potency [1] was “inactive” and the Potency [2] was “inactive”.

In the case of `CN(C(Cc1ccc(OS(=O)(=O)c2cccc3cnccc23)cc1)C(=O)N1CCN(c2ccccc2)CC1)S(=O)(=O)c1cccc2cnccc12` (stereo unspecified), the Potency [1] is reported as 11.9 µM (active) and the Potency [2] is reported as 7.31 µM (active).

With `COc1ccc(-c2oc3c(CC=C(C)C)c(O)cc(O)c3c(=O)c2O)cc1` the Potency [1] was “inactive”, the Potency [2] was “inactive” and the Potency [4] was “inactive”.

For `NC(=O)c1ccc(N(C(N)=O)c2c(F)cccc2F)nc1-c1ccc(F)cc1F`, the Potency [1] was “inactive”, the Potency [2] was “inactive” and the Potency [4] was “inactive”.

In the case of `CCCCOCCOc1nc(-c2ccc(C(=O)O)c(F)c2)sc1C`, the Potency [1] is reported as “inactive”, the Potency [2] is reported as “inactive” and the Potency [4] is reported as “inactive”.

With `CC[C@H](C)n1cc(C)c2c(C(=O)NCc3c(C)cc(C)[nH]c3=O)cc(-c3ccc(N4CCNCC4)nc3)cc21` the Potency [1] was “inactive”, the Potency [2] was 18.6 µM (active) and the Potency [4] was 16.6 µM (active).

For `CCC(C)SSc1ncc[nH]1` (stereo unspecified), the Potency [1] was “inactive”, the Potency [2] was 9.34 µM (active) and the Potency [4] was 8.33 µM (active).

For `O=C(O)Cc1cccc(OCCCN(Cc2cccc(C(F)(F)F)c2Cl)CC(c2ccccc2)c2ccccc2)c1`, the Potency [1] was “inactive”, the Potency [2] was “inactive” and the Potency [4] was “inactive”.

For `Cc1ccc(S(=O)(=O)OCC(=O)Nc2ccc(C(=O)O)c(O)c2)cc1`, the Potency [1] was “inactive”, the Potency [2] was “inactive” and the Potency [4] was “inactive”.

For `CCOc1ccccc1N=Nc1c(C)[nH]n(-c2nc(-c3ccccc3)cs2)c1=O`, the Potency [1] was “inactive”, the Potency [2] was “inactive” and the Potency [4] was “inactive”.

For `CN(C)c1ccccc1CN1CCCN(Cc2ccccc2N(C)C)C1c1ccncc1`, the Potency [1] was “inactive”, the Potency [2] was 14.8 µM (active) and the Potency [4] was 10.5 µM (active).

In the case of `CCC[C@H](N[C@@H](C)C(=O)N1[C@@H]2CCCC[C@H]2C[C@H]1C(=O)O)C(=O)OCC`, the Potency [1] is reported as “inactive”, the Potency [2] is reported as “inactive” and the Potency [4] is reported as “inactive”.

In the case of `Cc1ccc(C(=O)N(CCCN)[C@@H](c2oc3cc(Cl)ccc3c(=O)c2Cc2ccccc2)C(C)C)cc1`, the Potency [1] is reported as “inactive”, the Potency [2] is reported as 0.0332 µM (active) and the Potency [4] is reported as 0.0263 µM (active).

— PubChem BioAssay (NCATS)
